TrxR1 substrate: is turned over as a substrate by rat TrxR1; purified TrxR1 substrate turnover, NADPH consumption readout; Potency, µM (top dose mostly 114 µM), for inactives: at the top dose activity change, negative = substrate turnover; 390,000 compounds, 0.01% hits; AID 588456; note: potency is the fitted concentration of half-maximal effect; nearly all actives have a fitted effect of over 50% in size
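Rat TrxR1, dispensed at 90 nM, was prereduced with 400 uM NADPH (final) for 5 min at ~22 deg C, then incubated with compound 15 min before 400 uM selenite. A first-read NADPH fluorescence drop versus no-compound background flagged substrates.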
GALK inhibitor: blocks human galactokinase activity; P51570; Purified GALK, Kinase-Glo residual ATP luminescence; Potency, µM (top dose mostly 57.5 µM), for inactives: at the highest dose activity change, negative = inhibition, hits mostly inhibitors; 270,000 compounds, 0.007% hits; AID 1868; note: potency is the fitted concentration of half-maximal effect
Target sequence (P51570 whole entry, looked up): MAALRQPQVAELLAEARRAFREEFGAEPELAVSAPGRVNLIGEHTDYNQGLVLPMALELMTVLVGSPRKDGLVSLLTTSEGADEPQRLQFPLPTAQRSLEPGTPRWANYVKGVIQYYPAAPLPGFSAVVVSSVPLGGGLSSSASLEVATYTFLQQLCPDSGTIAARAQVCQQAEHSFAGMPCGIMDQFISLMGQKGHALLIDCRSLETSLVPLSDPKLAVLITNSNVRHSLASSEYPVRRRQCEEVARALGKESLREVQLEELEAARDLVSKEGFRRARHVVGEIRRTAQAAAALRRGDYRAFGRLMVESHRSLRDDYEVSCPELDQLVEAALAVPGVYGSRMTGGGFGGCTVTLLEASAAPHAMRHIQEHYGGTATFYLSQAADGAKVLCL
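Galactose (100 uM) and ATP (35 uM) were turned over by 5 nM GALK for 1 h at RT. Kinase-Glo Plus then converted the remaining ATP into a luminescent signal.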
RORgamma inh: inhibitors of mouse ROR gamma transcriptional activity; 310,000 compounds, 5.4% hits; AID 2551; Drosophila S2 Gal4-RORgamma UAS-luciferase reporter, 20 h; P51450; Potency, µM (doses to about 53.6 µM), without a hit: top-dose activity change, negative = inhibition, hits mostly inhibitors; note: potency is the fitted concentration of half-maximal effect; nearly all actives have a fitted effect of over 60% in size
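A Gal4/UAS one-hybrid system in insect cells: metallothionein-promoter Gal4–ROR gamma fusion plus Photinus luciferase reporter. Copper sulfate 700 uM final, 20 hr ambient incubation, luminescent detection after 10 min with reagent.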
Gal4-VP16 FLuc: inhibits Gal4-VP16 luciferase reporter, ROR gamma counter-screen; Potency, µM (titrated, usually from 53.6 µM), inactives show at the top dose activity, negative = inhibition, actives largely listed as inhibitors; Drosophila S2 Gal4-VP16 UAS-luciferase, luminescence, 20 h; 310,000 compounds, 3.5% hits; AID 2546;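 note: Gal4-VP16 expression switched on by copper sulfate through the metallothionein promoter; potency is the fitted concentration of half-maximal effect; nearly all actives have a fitted effect of over 50% in size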
FBPA coupling cs: coupling enzyme interference in Giardia aldolase counter-screen; coupling enzyme system counterscreen, AmpLite Red fluorescence; activity change, negative = inhibition, % at 58.2 µM, hits read low; 290,000 compounds, 0.67% hits; AID 2472; in the data active = activity change below about -30%
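Counterscreen of the coupled detection system alone, without aldolase: glyceraldehyde-3-phosphate coupling enzymes plus AmpLite Red readout. Compounds at 57.5 uM final, 10 min RT preincubation, 20 min RT reaction, fluorescence 525/598 nm.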
TrxR1 inh: rat TrxR1 inhibition. O89049. AID 588453. 390,000 compounds, 1% hits. recombinant rTrxR1, NADPH fluorescence consumption, selenite substrate. Potency, µM (highest dose often 114 µM), without a hit: at the top dose activity change, negative = inhibition, usual class: inhibitors; note: potency is the fitted concentration of half-maximal effect; nearly all actives have a fitted effect of over 65% in size
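Rat TrxR1 (90 nM in the dispensed reagent) was pre-reduced with 400 uM NADPH for 5 min at room temperature, then incubated with compound for 15 min. After 400 uM selenite was added, NADPH fluorescence (Ex 340/Em 450 nm) was followed for 8 min.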
* = called active by the depositor; ? = inconclusive; nt = no result given; [ ] = another dose, or the depositor's remark. Rows were chosen to be rich in hits. Some 5.9% of all compounds tested hit in one or more screens of this group. Unless noted, calls come from the whole dose curve; as a rule, active = well fitted curve in the direction sought with a large enough effect; inconclusive = small, poorly fitted or top-dose-only effect, or another doubt; inactive = no such curve, though single readings can be large; an effect the other way counts as inactive or inconclusive. % is set by controls: 0 for no effect and ±100 for the full control effect.

SMILES	TrxR1 substrate	GALK inhibitor	RORgamma inh	Gal4-VP16 FLuc	FBPA coupling cs	TrxR1 inh
O=C(O)COc1ccc(Br)cc1/C=N\Nc1ccccn1	-11%	1%	2.2µM*	-21%	2	-4%
O=C(N/N=C/c1cccnc1)c1ccccc1OCc1ccc(Br)cc1	-12%[57.1 µM]	-1%	-6%	-12%	-38*	35%[57.1 µM]
O=[N+]([O-])c1ccc(N=NN(CCO)CCO)cc1	-10%	2%	9%	-12%	0	7%
N#C/C(=N\Nc1cc(Cl)cc(Cl)c1)c1nnc2n1CCCCC2	-4%	1%	6.3µM*	6.3µM*	3	6%
COc1ccc(-c2ccc(/C=C3/C(=N)N4C(C)=CSC4=NC3=O)o2)c([N+](=O)[O-])c1	-18%	nt	11µM*	?	0	-27%
S=c1[nH]cnc2scc(-c3ccc(Cl)cc3)c12	-1%[57.1 µM]	-1%	0.45µM*	1µM*	-1	-30%[57.1 µM]
CCOC(=O)N1CCN(C(=S)NC(=O)c2ccc(F)cc2)CC1	-9%[57.1 µM]	5%	2µM*	3.5µM*	4	-9%[57.1 µM]
O=C(NC1CC2CCC(C1)N2C(=O)NCc1ccccc1)C1CC1 (stereo not given)	-3%	0%	-27%	-2%	-1	-1%
CCOC(=O)C1=NN(C(=O)COc2ccccc2)C(O)(c2ccc(Cl)cc2)C1 (stereo not given)	-10%	2%	3.5µM*	11µM*	3	5%[57.1 µM]
O=C1/C(=C\c2cccnc2)SC(=S)N1C1CCS(=O)(=O)C1 (stereo not given)	-11%	0%	6.3µM*	?	0	-13%
CC1=NN(C(=O)c2ccncc2)C(=O)C1N=Nc1ccc2ccccc2c1 (stereo not given)	-5%[57.1 µM]	nt	nt	nt	nt	7%[11.4 µM]
OC1=C(O)c2nc3cc(F)ccc3nc21	-2%	-1%	0%	7%	2	1.6µM*
CCOC(=O)C(NC(=O)NCc1cccc(C(F)(F)F)c1)(OCC)C(F)(F)F (stereo not given)	-14%	0%	37%	10%	-13	-9%
Cc1cc(Cl)ccc1OCC(=O)Nc1ccccc1N1CCOCC1	-9%	3%	?	-9%	0	12%[57.1 µM]
CCC1CSC(Nc2ccc(C(=O)/C=C/c3ccc(Oc4ccccc4)cc3)cc2)=N1 (stereo not given)	-8%	0%	16µM*	?	-7	-7%
O=C(Cc1ccccc1)N/N=C/c1cc(Br)cc(Br)c1O	3%	-2%	0.79µM*	1.6µM*	2	32%
COc1ccccc1NC(=O)c1cc2c(-c3ccccc3)nn(-c3ccccc3)c2s1	52%	nt	nt	nt	nt	-19%
CCOC(=O)C1=C(CC)Nc2ccccc2N=C1NC(=O)Nc1ccccc1OC	1%	3%	-40%	-4%	0	16%
Clc1ccccc1NCSC1=NCCS1	-3%[2.29 µM]	nt	nt	nt	nt	-7%[2.29 µM]
O=C(NC1CCCC1)C1CC(=O)N(C2CCCCCCC2)C1 (stereo not given)	7%	-2%	6%	-4%	2	23%
N=C1S/C(=C\c2ccco2)C(=O)N1c1nccs1	-10%	2%	0.018µM*	0.22µM*	-4	-27%
CCCCN(c1ccccc1)S(=O)(=O)c1cc2c3c(c1)C(C)C(=O)N3CCC2 (stereo not given)	-8%[57.1 µM]	nt	nt	nt	nt	-2%[57.1 µM]
COc1cccc(C2C(C#N)=C(N)Oc3cc(C)n(Cc4ccco4)c(=O)c32)c1 (stereo not given)	0%	1%	-22%	-4%	0	?
CCOC(=O)/C(C)=N/Nc1nc(-c2ccc(NC(C)=O)cc2)cs1	-15%	1%	-15%	-16%	-6	56µM*
CCOC(=O)C1=NN(C(=O)c2ccccc2)C(O)(c2ccc(C)cc2)C1 (stereo not given)	-3%[57.1 µM]	1%	10µM*	28µM*	4	7%[57.1 µM]
SMILES	TrxR1 substrate	GALK inhibitor	RORgamma inh	Gal4-VP16 FLuc	FBPA coupling cs	TrxR1 inh
COc1ccc(-c2nc3ccccc3s2)cc1O	7%	1%	10µM*	8.9µM*	-4	0%
Cc1ccc(NC(=O)c2nc(S(C)(=O)=O)ncc2N(Cc2cccc(F)c2)Cc2ccco2)cc1C	-12%	nt	nt	nt	nt	-19%
CC(Nc1ncnc2ccccc12)c1ccccc1 (stereo not given)	-2%	6%	?	2.8µM*	4	2%
Oc1cccc(CN2CCCCC2)c1	5%[57.1 µM]	1%	3%	-24%	2	-6%[57.1 µM]
Cc1ccn2c(Nc3ccccc3)c(-c3ccccn3)nc2c1	-2%	0%	16µM*	-16%	-1	-4%
Cc1nnc(N/N=C/c2cc([N+](=O)[O-])c(N3CCC(C)CC3)cc2N2CCC(C)CC2)n1N	-23%	-5%	16µM*	?	-45*	-25%
CC(C)SCc1cc(N2CCCC2)nc(-c2ccccc2)n1	2%[57.1 µM]	0%	13µM*	-5%	4	9%[57.1 µM]
CC(C)CCNC(=O)c1cn(C)c2ccc(S(=O)(=O)N3CCOCC3)cc2c1=O	-6%	nt	nt	nt	nt	-7%
COc1cccc(CNC(=O)c2cc(C)nc3c2c(C)nn3-c2ccc(C)cc2)c1	22%	nt	nt	nt	nt	32%
O=C(COc1ccccc1)NNc1nc2c(F)cc(F)cc2s1	-1%	4%	13µM*	0%	-1	21%
ON/C=N/C(=S)Nc1ncc(C(F)(F)F)cc1Cl	-2%	1%	1.6µM*	?	-3	-12%
Oc1ccc(/C=N/n2c(-c3ccccc3)n[nH]c2=S)cc1Br	-10%	-3%	?	-13%	2	-29%
COc1ccc(C(=O)C(CN2CCOCC2)c2ccccc2)cc1F (stereo not given)	-10%	-2%	11µM*	11µM*	-1	-33%
Cc1ccc(C(=O)N2CCN(c3ccc(NC(=S)NC(=O)Cc4ccccc4)cc3)CC2)cc1	9%	-1%	5.6µM*	8.9µM*	3	-18%
COc1ccc(C(=O)NC(=S)N2CCCc3ccccc32)cc1OC	4%	5%	-44%	-14%	0	-10%[57.1 µM]
Fc1ccc(-n2c(-c3ccco3)n[nH]c2=S)cc1	10%	1%	?	?	2	-20%
N/C(=N\c1nc2ccccc2o1)NC(=O)c1ccccc1Br	16%	2%	0.89µM*	-32%	-1	27%
O=C(N/N=C/c1ccc(O)cc1O)NC12CC3CC(CC(C3)C1)C2	2%	0%	10%	-7%	1	14%
Cc1ccc(C(c2nnnn2CCc2ccccc2)N2CCC(C)CC2)cc1 (stereo not given)	-13%	0%	?	14µM*	-7	-8%
O=C(CCCCCN1C(=O)[C@@H]2Cc3ccccc3CN2C1=O)NCCc1ccccc1	4%	6%	15%	1%	nt	16%
Cc1c(CCOC(=O)c2cc([N+](=O)[O-])cc([N+](=O)[O-])c2)sc[n+]1CC(=O)c1ccc(Br)cc1	7%[57.1 µM]	7%	4µM*	0%	-7	-65%
Cc1ccc(C(=O)NC(=S)NCC2CCCO2)cc1[N+](=O)[O-] (stereo not given)	-3%	0%	7.1µM*	?	0	-14%
O=C(CN1C(=O)NC(Cc2c[nH]c3ccccc23)C1=O)Nc1cccc(S(=O)(=O)N2CCOCC2)c1 (stereo not given)	-1%	0%	38%	-14%	-2	12%
O=c1c2ccccc2nc(SCc2ccccc2)n1Cc1ccco1	-10%	5%	38%	-25%	1	?
Cn1nnc(NC(=S)NC(=O)c2cccc3c(Cl)cccc23)n1	4%	-4%	0.89µM*	2.8µM*	nt	?
